Screen size: about 16,000 compounds; about 5,700 (36%) were called active. Roughly 24% stayed inconclusive and do not appear here. Calls follow the shape of the dose curve; as a rule, active = well fitted curve in the direction sought with a large enough effect; inconclusive = small, poorly fitted or top-dose-only effect, or effect the other way; inactive = no such curve, though single readings can be large or run the other way. The list shows a part of the results.
target: Cytochrome P450 1A2 (Homo sapiens) (UniProt P05177); assay: Cytochrome panel assay with activity outcomes; details: recombinant CYP, pro-luciferin dealkylation, luminescence, p450-cyp1a2; series mostly up to 57.1 µM; activity, negative = inhibition: at the top concentration
% is scaled to controls: 0 for no effect and ±100 for the full control effect.

Sequence of Cytochrome P450 1A2 (Homo sapiens) (P05177 whole entry, looked up): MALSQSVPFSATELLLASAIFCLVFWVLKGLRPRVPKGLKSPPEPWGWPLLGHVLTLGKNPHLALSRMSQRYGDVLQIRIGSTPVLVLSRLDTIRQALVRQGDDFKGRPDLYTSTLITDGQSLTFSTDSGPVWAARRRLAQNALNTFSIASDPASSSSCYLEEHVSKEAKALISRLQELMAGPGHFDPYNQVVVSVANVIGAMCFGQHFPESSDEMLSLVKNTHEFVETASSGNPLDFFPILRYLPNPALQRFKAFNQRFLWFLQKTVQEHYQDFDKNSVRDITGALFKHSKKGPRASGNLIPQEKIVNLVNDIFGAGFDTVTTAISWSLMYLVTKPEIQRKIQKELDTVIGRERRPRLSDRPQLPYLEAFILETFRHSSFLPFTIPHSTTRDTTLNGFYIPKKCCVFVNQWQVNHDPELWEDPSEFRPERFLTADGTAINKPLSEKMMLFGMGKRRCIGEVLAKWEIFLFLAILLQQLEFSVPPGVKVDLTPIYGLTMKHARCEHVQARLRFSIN

Row | SMILES | AC50 | activity, negative = inhibition
1 | COc1ccc(CCNC(=O)c2ccc3c(=O)n(Cc4ccco4)c(=S)[nH]c3c2)cc1OC | 25100 nM (active) | –
2 | Cc1cc(Cl)ccc1Oc1ncc(-c2ccc(Cl)cc2)cn1 | 794 nM (active) | –
3 | CCCN1C2=NCCCN2c2ccccc21 | inactive | –
4 | c1ccc(-n2ncc3c(NCCCN4CCOCC4)ncnc32)cc1 | – | -22.5% (inactive)
5 | CC(=O)c1[nH]c(C)c(C(C)=O)c1C | 708 nM (active) | –
6 | CCOc1cc(/C=N/NC(=O)COc2cccc(C)c2)ccc1OC(=O)c1cccs1 | 11200 nM (active) | –
7 | Cc1cc(N2CCN(C)CC2)nc2ccc(NC(=O)CCC(=O)NCc3ccco3)cc12 | 1260 nM (active) | –
8 | O=C(Nc1cccc(F)c1)N1CCCC2(CCN(S(=O)(=O)c3ccccc3)CC2)C1 | – | -20% (inactive)
9 | Cc1cc(O)c(C(C)C)cc1N=Cc1ccccc1O | 1580 nM (active) | –
10 | CC(C)[C@H]1C(=O)C(C(N)=O)=C(O)[C@]2(O)C(=O)C3=C(O)c4c(O)ccc(N(C)C)c4C[C@H]3C[C@@H]12 | – | -1.01% (inactive)
11 | O=C(O)C1CCN(c2c([N+](=O)[O-])cc(C(F)(F)F)cc2[N+](=O)[O-])CC1 | – | -12.7% (inactive)
12 | COc1ccc(CCNC(=O)CC(NS(=O)(=O)c2ccc(NC(C)=O)cc2)C(C)C)cc1OC (stereo unspecified) | – | -6.9% (inactive)
13 | Oc1ccccc1CNCc1ccccc1O | – | -17.8% [at 11.4 µM] (inactive)
14 | CS(=O)(=O)Nc1cccc(-c2ccc3ncnc(N4CCNCC4)c3c2)c1 | 12600 nM (active) | –
15 | COc1ccccc1/C=C/C(=O)c1c2c(c(C)[nH]c1=O)CCCC2 | 12600 nM (active) | –
16 | O=C(CN1C(=O)c2ccccc2S1(=O)=O)Nc1ccccc1 | – | -18.7% (inactive)
17 | Cc1cc(N)n2ncc(-c3ccc(Cl)cc3)c2n1 | 1260 nM (active) | –
18 | COc1ccccc1-c1nc(NCc2ccccc2)c2ccccc2n1 | 398 nM (active) | –
19 | Cc1ccc(Cn2ccc(NC(=O)c3cc4nc(-c5ccco5)cc(C(F)(F)F)n4n3)n2)cc1 | – | -7.6% (inactive)
20 | O=C(Nc1cc(Sc2ccccn2)cc([N+](=O)[O-])c1)c1ccc([N+](=O)[O-])cc1 | 3160 nM (active) | –
21 | CC(C)CN1CC[C@@]2(CCCN(S(=O)(=O)c3ccccc3)C2)C1 | 25100 nM (active) | –
22 | CSC(=N)N | – | -5.29% (inactive)

Row | SMILES | AC50 | activity, negative = inhibition
23 | COc1cc2nc(N3CCN(C(=O)c4ccco4)CC3)nc(N)c2cc1OC | – | -13.1% [at 25.6 µM] (inactive)
24 | Cc1cccc(C)c1OCC(O)CNC(C)(C)C (stereo unspecified) | – | -6.86% (inactive)
25 | COc1ccccc1-c1ccc2ncnc(NCc3cnc(C)cn3)c2c1 | 6310 nM (active) | –
26 | Cc1nnsc1SCC(=O)O | – | -5.81% (inactive)
27 | CCc1sc(-c2c(C#N)c(N)nc3c2CCCCCC3)cc1[N+](=O)[O-] | 2000 nM (active) | –
28 | NC(N)=Nc1ccc(-c2ccc(N=C(N)N)cc2)cc1 | – | -1.39% [at 11.4 µM] (inactive)
29 | CCOCCCn1cnc2c([nH]c3cc(OC)ccc32)c1=O | 2000 nM (active) | –
30 | CC(C)(C)C(=O)N1CCC(O)(CS(=O)(=O)Cc2ccc(Cl)cc2)CC1 | – | 3.39% (inactive)
31 | C[N+]1(CCC[N+]2(C)C[C@H]3[C@H](C2)[C@H]2C=C[C@@H]3CC2)CCOCC1 (stereo partly specified) | – | -11% [at 11.4 µM] (inactive)
32 | CCc1cccc(N(C)C(N)=Nc2cccc3ccccc23)c1 | – | -7.54% (inactive)
33 | Cc1ccc(C(=O)N2C3C=CC(C3)C2(C(F)(F)F)C(F)(F)F)cc1 (stereo unspecified) | – | -9.14% (inactive)
34 | O=C(NCCc1ccc(Cl)cc1)C1CCN(S(=O)(=O)N2CCC3(CC2)OCCO3)CC1 | – | -3.74% (inactive)
35 | CCOC(=O)C1=NOC(CNC(=O)C2=NOC(CNC(=O)c3c(-c4ccccc4Cl)noc3C)C2)C1 (stereo unspecified) | – | 2.92% (inactive)
36 | Cc1nc(Oc2ccc(Cl)cc2)c2oc3ccccc3c2n1 | 141 nM (active) | –
37 | CN(C)C(=O)c1ccc(-c2ccc3ncnc(N4CCNCC4)c3c2)cc1 | – | -13.6% (inactive)
38 | O=C(NNC(=O)c1cc(-c2ccc(Cl)c(Cl)c2)nc2ccccc12)Nc1ccccc1 | 3550 nM (active) | –
39 | C[C@]1(O)CC[C@H]2[C@H]3CC=C4N5CCN=C5CC[C@@]4(C)[C@H]3CC[C@@]21C | – | -12.8% [at 2.29 µM] (inactive)
40 | CC(C)=CCC/C(C)=C/CO/N=C1/[C@H]2O[C@@H]2[C@@H](O)[C@H]2[C@H]1CCn1c(=O)n(Cc3cc4c(cc3Cl)OCO4)c(=O)n12 | – | -2.22% [at 11.4 µM] (inactive)
41 | COC(=O)c1cc(C#N)c(Oc2ccc(OC)cc2)nc1C | 4470 nM (active) | –
42 | O=C(NC1CCCC1)c1cnn2c(C(F)(F)F)cc(-c3ccco3)nc12 | 2240 nM (active) | –
43 | Cc1cnc(CNc2ncnc3ccc(-c4ccccc4Cl)cc23)cn1 | 6310 nM (active) | –
44 | O=C(c1ccccc1)c1cc(F)c(N2CCOCC2)cc1Cl | 11200 nM (active) | –

Row | SMILES | AC50 | activity, negative = inhibition
45 | CCOC(=O)c1ccc(N2C(=O)CC(Nc3ccc(CCO)cc3)C2=O)cc1 (stereo unspecified) | – | 6.03% (inactive)
46 | O=C1C(=O)N(c2cccc(Cl)c2)C(c2ccccc2[N+](=O)[O-])/C1=C(\O)c1ccccc1 (stereo unspecified) | – | -19.7% (inactive)
47 | Cc1noc(C)c1-c1nc(Nc2ccc(F)cc2)c2ccccc2n1 | 251 nM (active) | –
48 | O=C(NCCCc1ccccc1)c1cccs1 | 11200 nM (active) | –
49 | O=C(COc1ccc(Br)cc1)N1CCC(c2ccccc2)C1 (stereo unspecified) | 3160 nM (active) | –
50 | Cc1nc2ccccc2n1CC(=O)N/N=C\C=C\c1ccccc1 | 5010 nM (active) | –
51 | COc1ccc(O[C@H]2C=C[C@@H](c3ccccc3)O[C@H]2COC(=O)N2CCCCC2)cc1 | – | -4.44% [at 11.4 µM] (inactive)
52 | COc1ccc(NC(=O)N2CC3(CCN(C(=O)c4cnccn4)CC3)C2)cc1 | – | -0.562% (inactive)
53 | CCN(CC)c1ncnc2c1sc1nc(C)cc(C)c12 | 1410 nM (active) | –
54 | Cc1ccc2cn[nH]c2c1NC(=S)NC(=O)c1ccccc1 | 10000 nM (active) | –
55 | CCN(CC)[C@@H](C)CN1c2ccccc2Sc2ccccc21 | 501 nM (active) | –
56 | N=C(N)SCCN | – | -7.64% (inactive)
57 | O=C(NNC(=O)c1cc2cc3ccccc3nc2s1)c1cccc(C(F)(F)F)c1 | – | -15.5% (inactive)
58 | CC(C)CO/N=C1/C[C@@H](O)[C@@H](O)[C@@H]2[C@@H]3C(=O)N(C[C@@H]4CCCO4)C(=O)[C@H]3CC[C@@H]12 | – | -0.346% [at 11.4 µM] (inactive)
59 | Cc1noc(C)c1-c1nccc(N2CCOCC2)n1 | 631 nM (active) | –
60 | COc1cccc(-c2noc(-c3cccnc3)n2)c1 | 2820 nM (active) | –
61 | Nc1ncnc2c1nc(Sc1ccc(Cl)cc1)n2[C@@H]1O[C@H]2COP(=O)(O)O[C@@H]2[C@H]1O | – | -8.07% (inactive)
62 | CCN(CC)C(=O)C1CC(=O)N(c2ccc(OC)cc2)C1c1ccc(OC)cc1 (stereo unspecified) | – | -0.516% (inactive)
63 | S=C1NC2=C(C(c3ccc(Br)cc3)N1)N1CCC2CC1 (stereo unspecified) | – | -12.2% (inactive)
64 | O=C(CCCCn1c(=O)c2ccccc2n(CC(=O)NC2CCCC2)c1=O)NC1CCCC1 | – | -2.45% (inactive)
65 | O=C(N/N=C/c1ccc(O)cc1)c1csc2ccccc12 | 11200 nM (active) | –
66 | CC(=O)NCCNc1ncncc1-c1ccccc1CN(C)C | 25100 nM (active) | –

Reference: PubChem BioAssay AID1851 (National Center for Advancing Translational Sciences (NCATS), 2009)
